PubChem BioAssay
Active and inactive are the calls of the source.

Assays:
Albumin (Bos taurus) = Albumin (Bos taurus) (UniProt P02769); assay: compounds binding labelled BSA control protein – biochemical, small-molecule microarray, Alexa647 label, 635/667 nm fluorescence, artefact control for SMM control protein annotation, profiling panel (AID 1118); details: BSA-A647 binding, fluorescence 635 nm, higher = more signal;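 further: score merges 667 nm emission intensity and signal-to-noise per printed compound spot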
[1] = probe aXIP binding to arrayed compounds – biochemical, NeuroSMM set, 635/667 nm fluorescence, primary screen (AID 1119); details: small-molecule microarray, higher = more signal, called active from +8 up or from −8 down;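 further: probe is the protein aXip251-270 applied at 1 µg/mL to compound-printed slides; binding of probe to printed compounds measured as 667 nm fluorescence plus signal to noise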
[2] = probe aNOTCH3 binding on compound microarray – biochemical, small-molecule microarray, 635/667 nm fluorescence, primary screen (AID 1120); details: higher = more signal;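 further: probe is a biotin-tagged antibody raised against NOTCH3 rather than NOTCH3 protein; score merges spot fluorescence near 667 nm with spot signal to noise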
[3] = probe aNOTCH2 binding on compound microarray – biochemical, small-molecule microarray, 635/667 nm fluorescence, primary screen (AID 1121); details: higher = more signal;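 further: score merges feature fluorescence read at 667 nm with its signal to noise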
[4] = target: Carbonic anhydrase 2 (Homo sapiens) (UniProt P00918); assay: compounds binding carbonic anhydrase 2 – biochemical, small-molecule microarray, Alexa647-labelled CAII, profiling panel (AID 1122); details: CAII-A647 binding fluorescence, higher = more signal
[5] = COS7 lysate on small-molecule microarray, probe aHis, 635 nm (AID 1123); details: COS7 cell lysate, fluorescence, higher = more signal;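 further: z-score combines 667nm fluorescence intensity with signal-to-noise per printed compound spot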
[6] = probe aLAP1 signal on lysate-treated microarray – cell lysate, small-molecule microarray, COS7 lysate, primary screen (AID 1124); details: probe aLAP1, fluorescence, higher = more signal;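 further: lysate comes from COS7 cells expressing LAP1 and is applied at 0.3 µg/mL; score merges spot fluorescence near 667 nm with signal-to-noise over triplicate slides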
Sam68 (KHDRBS1) = assay: compounds binding KHDRBS1 protein – biochemical, small-molecule microarray, 635 nm fluorescence, primary screen (AID 1125); details: higher = more signal;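 further: score merges 667 nm channel intensity with signal to noise over triplicate slides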
[7] = tested on: Chordin-like protein 2 (CHRDL2); assay: compounds binding chordin-like 2 – biochemical, small-molecule microarray, 635 nm fluorescence, primary screen (AID 1126); details: fluorescence 635 nm, higher = more signal;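 further: printed compound slides probed with Chrdl2 protein at 4 µg/mL for 1 h at 4 C; score merges 667 nm emission intensity with signal to noise over three replicate slides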
[8] = target: Concanavalin-A (Canavalia ensiformis) (UniProt P02866); assay: compounds binding concanavalin A lectin – biochemical, small-molecule microarray, Alexa647 label, 635 nm, artefact control for SMM control protein annotation, primary screen (AID 1127); details: ConA-A647 binding fluorescence, higher = more signal;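 further: z combines 667 nm emission intensity with signal-to-noise across three replicate slides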
[9] = compounds binding Alexa647 anti-His antibody – biochemical, small-molecule microarray, 635 nm fluorescence, artefact control for SMM control protein annotation, primary screen (AID 1128); details: higher = more signal;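 further: score merges feature fluorescence with signal-to-noise for each printed compound spot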
[10] = tested on: Human papillomavirus type 1a E7 protein (residues 1-88); assay: HPV1a E7 small-molecule binders, primary screen, biochemical, small-molecule microarray, residues 1-88, 635 nm (AID 1129); details: small-molecule microarray binding, fluorescence 635 nm; higher = more signal
[11] = target: Focal adhesion kinase 1 (Homo sapiens) (UniProt Q05397); assay: PTK2 protein binding on printed compound slides – biochemical, small-molecule microarray, 635/667 nm fluorescence, BSA, DTT, primary screen (AID 1130); details: 635 nm fluorescence, higher = more signal;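 further: composite of spot emission at 667 nm and signal to noise over triplicate slides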
[12] = tested on: Fibrinogen (Alexa647-labelled); assay: Alexa647-fibrinogen binding to printed small molecules – biochemical, small-molecule microarray, 635/667 nm fluorescence, artefact control for SMM control-protein annotation, profiling panel (AID 1131); details: fibrinogen-A647 binding fluorescence, higher = more signal;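 further: z-score merges 667 nm fluorescence with per-spot signal-to-noise over triplicate slides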
[13] = target: Follistatin (Homo sapiens) (UniProt P19883); assay: FST protein binding to printed compounds – biochemical, small-molecule microarray, 635/667 nm fluorescence, primary screen (AID 1132); details: 635 nm fluorescence, higher = more signal
[14] = target: Fibroblast growth factor 2 (Homo sapiens) (UniProt P09038); assay: basic fibroblast growth factor binding to printed compounds – biochemical, small-molecule microarray, 635/667 nm fluorescence, primary screen (AID 1133); details: FGF2, fluorescence 635/667, higher = more signal
[15] = JC-1 mitochondrial potential readout, lung cancer cells – cell-based, A549, JC-1 fluorescence, basal, 24 h, 100 nL, profiling panel (AID 1138); details: higher = more signal;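 further: A549 lung adenocarcinoma cells under basal conditions with no added stimulus; test concentration not given here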
Lefty1 = Lefty1 protein binding to printed compounds – biochemical, small-molecule microarray, 635/667 nm fluorescence, primary screen (AID 1139); details: fluorescence 635/667, higher = more signal
[16] = tested on: wheat germ agglutinin (Triticum aestivum), Alexa647-labelled; assay: Alexa647-WGA lectin binding to printed small molecules – biochemical, small-molecule microarray, 635/667 nm fluorescence, artefact control for SMM control-protein annotation, profiling panel (AID 1140); details: WGA-A647 binding, 635 nm fluorescence, higher = more signal;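 further: score merges 667 nm feature emission with signal to noise over triplicate slides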
[17] = target: Luciferin 4-monooxygenase (Photinus pyralis) (UniProt P08659); assay: inhibition of purified Photinus pyralis luciferase – biochemical, luminescence, purified enzyme, 2006 set, primary screen (AID 1141); details: purified firefly luciferase, SteadyGlo luminescence, 30 min; higher = more signal, called active from +8 up or from −8 down;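 further: cell-free assay with purified firefly luciferase at 100 ng per well in PBS; test concentration not given here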
Luciferin 4-monooxygenase (Photinus pyralis), sequence (P08659 whole entry, looked up): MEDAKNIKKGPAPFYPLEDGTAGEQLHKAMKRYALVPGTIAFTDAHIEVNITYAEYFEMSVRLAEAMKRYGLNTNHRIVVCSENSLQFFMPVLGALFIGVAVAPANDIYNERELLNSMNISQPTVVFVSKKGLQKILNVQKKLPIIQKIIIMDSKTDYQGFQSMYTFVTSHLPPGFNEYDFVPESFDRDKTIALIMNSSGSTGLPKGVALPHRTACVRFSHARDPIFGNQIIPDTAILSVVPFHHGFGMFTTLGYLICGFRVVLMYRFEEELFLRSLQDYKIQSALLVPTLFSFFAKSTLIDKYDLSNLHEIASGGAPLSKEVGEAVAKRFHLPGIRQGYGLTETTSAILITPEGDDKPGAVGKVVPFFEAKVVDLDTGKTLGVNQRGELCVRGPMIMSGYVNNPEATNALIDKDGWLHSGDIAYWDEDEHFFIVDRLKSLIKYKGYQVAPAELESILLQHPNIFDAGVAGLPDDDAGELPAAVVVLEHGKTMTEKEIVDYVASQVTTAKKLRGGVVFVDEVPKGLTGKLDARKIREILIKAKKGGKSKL

Focal adhesion kinase 1 (Homo sapiens), sequence (Q05397 whole entry, looked up): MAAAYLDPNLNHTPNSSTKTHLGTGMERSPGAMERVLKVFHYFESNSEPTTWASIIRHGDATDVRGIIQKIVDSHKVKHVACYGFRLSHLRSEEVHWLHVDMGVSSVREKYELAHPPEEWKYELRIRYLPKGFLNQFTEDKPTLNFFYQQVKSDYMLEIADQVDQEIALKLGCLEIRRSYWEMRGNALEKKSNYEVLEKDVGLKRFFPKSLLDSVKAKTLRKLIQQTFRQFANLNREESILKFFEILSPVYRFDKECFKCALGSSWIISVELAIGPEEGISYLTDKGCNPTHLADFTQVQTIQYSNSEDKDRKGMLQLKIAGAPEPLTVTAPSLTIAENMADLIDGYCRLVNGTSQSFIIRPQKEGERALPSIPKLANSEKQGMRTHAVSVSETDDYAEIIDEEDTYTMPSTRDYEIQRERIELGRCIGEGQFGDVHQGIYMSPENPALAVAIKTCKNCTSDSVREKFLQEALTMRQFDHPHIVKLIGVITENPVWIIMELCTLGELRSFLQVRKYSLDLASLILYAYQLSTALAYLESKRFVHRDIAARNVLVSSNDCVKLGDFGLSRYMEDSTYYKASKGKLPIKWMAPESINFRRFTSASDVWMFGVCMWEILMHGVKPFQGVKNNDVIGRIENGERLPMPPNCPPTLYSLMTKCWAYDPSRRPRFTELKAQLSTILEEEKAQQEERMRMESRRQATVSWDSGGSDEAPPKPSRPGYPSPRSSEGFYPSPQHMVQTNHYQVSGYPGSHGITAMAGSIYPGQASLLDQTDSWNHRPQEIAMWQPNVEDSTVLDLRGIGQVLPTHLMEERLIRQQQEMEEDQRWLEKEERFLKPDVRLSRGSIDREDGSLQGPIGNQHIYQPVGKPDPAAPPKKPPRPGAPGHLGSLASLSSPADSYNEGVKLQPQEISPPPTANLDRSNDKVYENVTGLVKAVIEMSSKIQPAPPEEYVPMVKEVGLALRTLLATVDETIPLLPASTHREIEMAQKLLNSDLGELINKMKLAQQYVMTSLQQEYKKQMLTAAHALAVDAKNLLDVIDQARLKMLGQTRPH
Follistatin (Homo sapiens), sequence (P19883 whole entry, looked up): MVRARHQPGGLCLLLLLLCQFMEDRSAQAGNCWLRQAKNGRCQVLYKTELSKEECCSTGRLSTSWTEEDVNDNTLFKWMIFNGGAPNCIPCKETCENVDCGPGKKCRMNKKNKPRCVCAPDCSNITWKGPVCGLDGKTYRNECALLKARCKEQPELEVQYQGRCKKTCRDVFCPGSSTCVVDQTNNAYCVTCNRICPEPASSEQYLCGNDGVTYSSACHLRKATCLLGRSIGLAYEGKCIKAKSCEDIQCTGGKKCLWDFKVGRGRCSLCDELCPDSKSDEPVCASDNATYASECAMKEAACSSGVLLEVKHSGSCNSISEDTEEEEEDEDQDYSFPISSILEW
Concanavalin-A (Canavalia ensiformis), sequence (P02866 whole entry, looked up): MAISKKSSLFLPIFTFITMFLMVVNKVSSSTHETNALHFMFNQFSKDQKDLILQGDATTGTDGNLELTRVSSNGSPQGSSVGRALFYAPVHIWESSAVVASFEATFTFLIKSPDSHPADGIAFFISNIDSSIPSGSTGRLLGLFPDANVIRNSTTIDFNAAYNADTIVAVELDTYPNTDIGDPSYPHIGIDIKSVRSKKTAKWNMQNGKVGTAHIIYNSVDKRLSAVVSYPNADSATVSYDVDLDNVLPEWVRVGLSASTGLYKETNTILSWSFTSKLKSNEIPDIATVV
Albumin (Bos taurus), sequence (P02769 whole entry, looked up): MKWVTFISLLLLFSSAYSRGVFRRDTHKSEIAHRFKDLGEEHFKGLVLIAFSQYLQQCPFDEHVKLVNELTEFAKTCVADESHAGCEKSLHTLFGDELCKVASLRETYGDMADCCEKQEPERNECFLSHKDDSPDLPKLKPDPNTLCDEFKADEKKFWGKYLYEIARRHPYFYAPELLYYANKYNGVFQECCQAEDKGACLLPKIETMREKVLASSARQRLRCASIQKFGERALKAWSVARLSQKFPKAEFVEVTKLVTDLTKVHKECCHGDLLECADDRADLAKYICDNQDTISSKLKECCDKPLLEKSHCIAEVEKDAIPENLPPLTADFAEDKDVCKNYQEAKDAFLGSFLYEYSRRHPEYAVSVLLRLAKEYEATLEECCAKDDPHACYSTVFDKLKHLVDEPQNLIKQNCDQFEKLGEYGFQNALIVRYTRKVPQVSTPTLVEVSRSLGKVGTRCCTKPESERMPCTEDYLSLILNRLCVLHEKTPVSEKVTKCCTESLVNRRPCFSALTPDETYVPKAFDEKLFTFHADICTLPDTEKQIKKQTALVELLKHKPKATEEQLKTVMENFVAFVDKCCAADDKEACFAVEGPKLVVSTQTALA
Fibroblast growth factor 2 (Homo sapiens), sequence (P09038 whole entry, looked up): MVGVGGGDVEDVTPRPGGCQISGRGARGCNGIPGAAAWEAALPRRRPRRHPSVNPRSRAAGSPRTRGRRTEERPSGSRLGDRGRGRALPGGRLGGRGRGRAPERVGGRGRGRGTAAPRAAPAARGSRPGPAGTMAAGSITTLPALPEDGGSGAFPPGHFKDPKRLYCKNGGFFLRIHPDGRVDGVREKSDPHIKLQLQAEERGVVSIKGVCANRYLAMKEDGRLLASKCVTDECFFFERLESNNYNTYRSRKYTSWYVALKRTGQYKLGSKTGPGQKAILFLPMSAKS

Structure (SMILES)	composite z-score (Albumin (Bos taurus))	composite Z-score [1]	composite z-score [2]	composite z-score [3]	composite z-score [4]	composite z-score [5]	composite z-score [6]	composite z-score (Sam68 (KHDRBS1))	composite z-score [7]	composite z-score [8]	composite z-score [9]	composite z-score [10]	composite z-score [11]	composite z-score [12]	composite z-score [13]	composite z-score [14]	z-score [15]	composite z-score (Lefty1)	composite z-score [16]	z-score [17]
CC(C)N1C(=O)[C@@]2(Cc3ccccc31)c1ccccc1C(=O)N(Cc1ccccc1Cl)[C@H]2c1ccc(CO)cc1	-0.594	0.203 (inactive)	-0.321	-0.152	-0.154	-0.472	-0.289	-0.162	-0.465	0.0302	-0.145	-1.3	-0.236	-2.02	-1.17	-0.468	-0.176	-0.391	-0.0789	0.847 (inactive)
C=C(C)[C@@H]1CC=C(C(O)C2C=CC3C(=O)N(c4ccccc4)C(=O)C3N2Nc2ccccc2)CC1 (stereo not given in full)	0.889	0.788 (inactive)	0.75	0.405	0.879	2.84	0.736	1.3	0.543	1.13	0.858	1.24	0.0294	0.982	1.22	0.001	-0.369	0.226	1.32	-1.24 (inactive)
CCOC(=O)C[C@H]1[C@H](OC(=O)c2ccc(C(=O)c3ccccc3)cc2)[C@@H](NC(=O)c2ccc3ccccc3n2)c2cc(OCCCO)ccc2N1C(=O)c1ccccc1	0.583	-0.12 (inactive)	0.0488	-0.0646	0.249	0.994	0.545	1.29	-0.322	1.12	-0.0053	0.924	0.0305	0.807	0.559	0.674	0.332	1.63	0.761	0.393 (inactive)
C=CCOC(=O)[C@@H]1[C@H]2C(=O)O[C@H](c3ccccc3)[C@H](c3ccccc3)N2[C@H](c2ccc(OCCOC(=O)[C@H]3C[C@H]4C(=O)N5CCC[C@H]5C(=O)N4[C@H]3c3ccc(O)cc3)cc2)[C@@]12C(=O)Nc1ccc(I)cc12	-1.18	0.76 (inactive)	-0.213	0.0701	0.339	1.58	-0.299	1.3	1.09	1.13	2.01	1.19	0.453	0.409	1.39	1.58	-1.6	1.42	0.497	-0.376 (inactive)
NC(=O)N1C(=O)C2C(C1=O)C1C=C(c3ccc(CO)cc3)C2C(c2cccs2)N1Cc1cccc(OC(F)(F)F)c1 (stereo not given)	-0.137	0.29 (inactive)	0.111	-0.0449	0.72	0.669	0.798	-0.882	0.38	-0.0204	1.16	0.0253	0.556	-0.0767	0.704	-0.365	1.22	0.444	0.949	-2.17 (inactive)
COC(=O)[C@@]1(Cc2ccc(F)cc2)[C@H]2c3cc(C(=O)N(C)C)n(Cc4ccc(Cl)c(C(F)(F)F)c4)c3C[C@H]2CN1C(=O)c1ccccc1	1.03	0.623 (inactive)	0.405	0.266	0.77	3.26	1.05	1.31	-0.899	1.15	2.56	1.22	1.14	1.01	0.909	-0.542	1.98	-0.764	1.4	1.04 (inactive)
